ASM inhibitor – Inhibitors of Secretory Acid Sphingomyelinase (S-ASM): qHTS; Sphingomyelin phosphodiesterase (Homo sapiens), P17405; placental ASM, HMU-PC fluorogenic substrate, 60 min; Potency, µM (top dose mostly 57.5 µM), most hits filed as inhibitors; 340,000 compounds, 0.006% hits; AID 504937, 2011
Target sequence (P17405 47-631 limits assumed): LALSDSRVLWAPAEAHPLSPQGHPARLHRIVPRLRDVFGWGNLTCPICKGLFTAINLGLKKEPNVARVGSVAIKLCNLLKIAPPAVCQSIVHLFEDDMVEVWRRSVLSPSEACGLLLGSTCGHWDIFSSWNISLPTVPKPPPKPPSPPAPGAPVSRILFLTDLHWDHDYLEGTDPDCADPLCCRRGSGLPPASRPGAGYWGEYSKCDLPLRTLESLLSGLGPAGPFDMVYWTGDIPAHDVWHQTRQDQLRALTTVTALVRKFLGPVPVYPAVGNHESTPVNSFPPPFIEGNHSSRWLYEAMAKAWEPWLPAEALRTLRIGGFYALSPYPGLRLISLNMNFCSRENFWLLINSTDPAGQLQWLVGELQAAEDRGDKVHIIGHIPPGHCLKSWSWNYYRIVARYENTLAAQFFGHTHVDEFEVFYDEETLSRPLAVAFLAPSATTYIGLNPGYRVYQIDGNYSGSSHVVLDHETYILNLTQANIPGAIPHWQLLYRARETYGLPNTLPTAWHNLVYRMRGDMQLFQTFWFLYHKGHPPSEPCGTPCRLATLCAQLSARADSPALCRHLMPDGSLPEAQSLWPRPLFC
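Fluorescence read-out (Ex 386 nm, Em 447 nm) after stopping the reaction at pH 10. Enzyme: ASM from human placenta; substrate HMU-PC0, 9 uM final; 60 min, 37 °C. Compound preincubation 10 min, ambient temperature.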
DT40 TDP1 no CPT – qHTS for Inhibitors of human tyrosyl-DNA phosphodiesterase 1 (TDP1): qHTS in cells in absence of CPT; DT40 Tdp1-/- hTDP1 cells, no CPT, ATP luminescence, 48 h; 420,000 compounds, 15% hits; Potency, µM (series often up to 46.2 µM), usual class: inhibitors; note: nearly all actives have a fitted effect of over 55% in size
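Compound effects on proliferation are scored in DT40 Tdp1-/-;hTDP1 cells in the absence of CPT. ATP levels (CellTiter-Glo luminescence) are recorded after a ≥48 hr, 37 °C incubation.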
DT40 TDP1 CPT – qHTS for Inhibitors of human tyrosyl-DNA phosphodiesterase 1 (TDP1): qHTS in cells in presence of CPT; chicken DT40 Tdp1-/-;hTDP1 cells + 20 nM CPT, ATP luminescence, 48 h; Potency, µM (top dose mostly 46.2 µM), most hits filed as inhibitors; 420,000 compounds, 12% hits; AID 686979, 2013; note: nearly all actives have a fitted effect of over 55% in size
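Chicken DT40 Tdp1-/- cells stably complemented with human TDP1 were seeded at 400 cells/well in medium containing 20 nM camptothecin, exposed to pin-transferred compounds, and grown at 37 °C for at least 48 hr. Viability was read as ATP luminescence.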
IL1B secr inh – qHTS for Inhibitors of Inflammasome Signaling: IL-1-beta AlphaLISA Primary Screen; 360,000 compounds, 4.7% hits; activity change, % at 57.5 µM; AID 743279, 2014; THP-1 LPS/ATP IL-1B secretion, AlphaLISA, 16 h; hits give low values; in the data active = activity change below about -50%; inconclusive = mostly about -30% to -49%
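THP-1 cells pretreated 1 hr with compounds (up to 57.5 uM final), then stimulated with LPS (250 ng/mL final) plus ATP (1.25 mM final); secreted IL-1B measured by AlphaLISA after 16 hr, decreased signal indicating inhibition.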
HepG2 viability – qHTS for Inhibitors of TGF-b: Cytotox Counterscreen; 410,000 compounds, 0.76% hits; HepG2 CAGA-GFP viability, ATP luminescence, 18 h; Potency, µM (top dose mostly 46.1 µM), usual class: cytotoxic
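HepG2 CAGA-GFP cells (1000/well, DMEM with 1% FBS) received compound, then TGF-beta at 500 pg/mL final, and were incubated 18 hours at 37 degrees C. Viability was read by CellTiter-Glo luminescence. Media-only wells were set as complete cell-killing and DMSO as no toxicity.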
TGFb inhibitor – qHTS for Inhibitors of TGF-b | AID 588855, 2011 | 410,000 compounds, 1.2% hits | HepG2 CAGA-GFP TGF-b/SMAD3 reporter, GFP fluorescence, 18 h; TGF-beta stimulated, 500 pg/mL final | Potency, µM (series often up to 46.1 µM), most hits filed as inhibitors; note: nearly all actives have a fitted effect of over 65% in size
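First, reporter cells (HEPG2 CAGA-GFP) rested 2 h at 37 degrees C. Next, compounds were pinned in and TGF-beta added to 500 pg/mL final. After 18 h, GFP was imaged per cell and summed per well.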
Hits are given with their value; 0 = inactive; ? = inconclusive; - = not tested or not shown. An excerpt weighted towards active compounds, which were near 19% of everything screened. Unless noted, calls come from the whole dose curve; as a rule, active = well fitted curve in the direction sought with a large enough effect; inconclusive = small, poorly fitted or top-dose-only effect, or another doubt; inactive = no such curve, though single readings can be large; an effect the other way counts as inactive or inconclusive.

SMILES	ASM inhibitor	DT40 TDP1 no CPT	DT40 TDP1 CPT	IL1B secr inh	HepG2 viability	TGFb inhibitor
CC(=O)Nc1ccc(S(=O)(=O)NCCSCc2cccc(Cl)c2)cc1	0	?	?	0	0	0
COc1ccc(-c2nn(-c3ccccc3)cc2C(=O)N2CCN(C(=O)c3ccco3)CC2)cc1	0	0	0	0	0	0
COc1ccc(-c2nc3n(c(=O)c2C#N)CCS3)cc1	0	0	0	0	0	0
CN(C)CCCNC(=O)c1ccc(-c2nc(-c3ccc(Cl)cc3)cs2)cc1	0	21µM	16µM	-97	16µM	?
CCN(CC)CCn1c2c(c(SCC(=O)Nc3cc(C)on3)nc1=O)CCCC2	0	0	0	0	0	0
COc1ccc(NC(=O)c2cc(-c3cc(F)ccc3OC(C)C)n[nH]2)c(C)c1	-	16.4µM	?	0	0	0
CSc1cccc(NC(=S)NN(C)C)c1	0	18.4µM	?	0	0	0
Cc1c(C(=O)Nc2cccc(C(F)(F)F)c2)sc2nc3n(c(=O)c12)CCC3	-	23µM	23µM	-	0	?
C(=C\c1ccccc1)/CN1CCN(C(c2cccs2)c2nnnn2C2CCCC2)CC1 (configuration not stated)	-	?	?	0	0	?
CCOc1cccc(C(=O)Nc2ccc3oc(-c4ccncc4)nc3c2)c1	-	?	?	-	0	0
COc1ccccc1CNC(=O)CCc1c(C)nn(-c2ccc(N3CCCCC3)nn2)c1C	-	26µM	?	-	0	0
CNC(=S)N/N=C/c1cn(Cc2ccc(F)cc2)c2ccccc12	?	10µM	16µM	0	0	?
CSc1nsc(N/N=C/c2ccc3c(c2)OCO3)c1C#N	0	0	0	0	0	0
COc1ccc(-c2ccc(-c3cc(=O)oc4c(C(C)C)ccc(C)c34)cc2)cc1	0	21µM	23µM	0	0	0
CCOC(=O)c1cc(OC(=O)c2ccccc2F)n(-c2ccccc2)n1	-	-	-	-	0	0
Cc1ccc(S(=O)(=O)Nc2cccc(C(=O)NCC(c3ccccc3)N(C)C)c2)cc1F (configuration not stated)	0	?	0	?	0	0
Cc1cccc(Cn2c(N3CCN(C)CC3)nc3c2c(=O)n(C)c(=O)n3C)c1	0	0	0	0	0	0
O=C(Nc1cccnc1)c1cc(-c2ccccc2)on1	0	0	0	0	0	0
COc1ccc(Cn2c(C(=O)O)c(CNCCc3cccs3)c3ccc(C)cc32)cc1	-	23µM	?	-	0	0
O=C(OCc1ccccc1)N1CCC2CC1c1cc(N3CCN(C(=S)NCCc4ccccc4)CC3)ccc12 (configuration not stated)	-	?	?	0	0	0
Fc1ccc(NC(=S)Nc2cccc3ccccc23)cc1F	0	16µM	?	0	0	0
O=C(COC(=O)c1cc(=O)[nH]c(=O)[nH]1)Nc1cccc(S(=O)(=O)N2CCOCC2)c1	0	0	0	0	0	0
CCc1ccc2oc(C(=O)N3CCN(c4ccccc4OC)CC3)cc(=O)c2c1	0	9.2µM	5.17µM	0	0	?
COc1ccc(OCc2cc(C(=O)NCCN3CCCC(O)C3)no2)c(Cl)c1 (configuration not stated)	0	0	0	0	0	0
CCC(Cc1ccccc1)NS(=O)(=O)c1c(C)nc2scc(C)n2c1=O (configuration not stated)	0	0	0	0	0	0
SMILES	ASM inhibitor	DT40 TDP1 no CPT	DT40 TDP1 CPT	IL1B secr inh	HepG2 viability	TGFb inhibitor
CCN1C(=O)[C@H]2[C@@H](c3ccc(C)cc3)N[C@]3(CCCN(Cc4ccc(F)cc4)C3=O)[C@H]2C1=O	-	?	?	0	0	0
Nc1ccn([C@@H]2O[C@H](C(=O)N3CCN(Cc4ccccn4)CC3)[C@@H](O)[C@H]2O)c(=O)n1	-	0	0	0	-	-
COc1cc2c(cc1OC)[C@@H]1Cc3ccc(OC)c(OC)c3CN1CC2	0	?	0	0	0	0
CCOc1cc(NC(=O)c2ccco2)c(OCC)cc1NC(=O)Cc1ccc(OC)c(OC)c1	0	8.2µM	?	0	0	0
N#Cc1c[nH]n2c(NC3CCCCC3)c(-c3cccc(Cl)c3)nc12	-	?	?	-	0	0
Cc1ccccc1Nc1cc(C(=O)NCC2CCCO2)c2ccccc2n1 (configuration not stated)	0	?	18.4µM	0	0	0
O=C(NC(=S)NN1CCOCC1)c1cc(Br)ccc1Cl	0	?	0	0	0	0
COc1ccc(-c2onc(C)c2C)cc1S(=O)(=O)NCC1CCN(Cc2cc(C)ccc2C)CC1	-	16µM	?	-	16µM	?
O=C(CSc1nc(-c2ccccc2)c(-c2ccccc2)o1)N1CCCCC1	-	?	?	0	0	?
C[C@@H]1CN([C@@H](C)CO)S(=O)(=O)c2ccc(Br)cc2O[C@@H]1CN(C)S(=O)(=O)c1cn(C)cn1	-	0	0	0	0	0
CCN1C(=O)S/C(=C\c2ccc(N3CCOCC3)cc2C)C1=O	0	16.4µM	14.6µM	-54.2	0	0
Cc1cc2[nH]c(=O)c(=O)[nH]c2cc1S(=O)(=O)NC1CCCCC1C (configuration not stated)	0	0	0	0	0	0
O=C(NCc1ccc2c(c1)OCO2)c1ccco1	0	0	0	0	0	0
CCOC(=O)c1ccc(NC(=O)C2(c3ccc(Cl)cc3)CCCC2)cc1	0	?	16.4µM	0	0	?
C[C@H](CO)N1C[C@H](C)[C@@H](CN(C)C(=O)c2cnccn2)Oc2cc(C#CCC3CCCC3)ccc2S1(=O)=O	-	?	?	0	0	?
CCOC(=O)c1c(-c2ccccc2)oc2ccc(NS(=O)(=O)c3ccc(OC)cc3)cc12	-	3.3µM	4.6µM	-	0	13µM
CCOC(=O)Cc1[nH]nc2c1C(c1ccoc1)C(C#N)=C(N)O2 (configuration not stated)	0	0	0	?	0	0
CCCCNS(=O)(=O)c1ccc(NC(=O)c2c(-c3ccccc3)noc2C)cc1	-	?	?	-	0	?

Screens deposited in PubChem by National Center for Advancing Translational Sciences (NCATS).
